Screening data: PubChem, National Center for Advancing Translational Sciences (NCATS)
Pf growth 96h = Primary qHTS for delayed death inhibitors of the malarial parasite plastid, 96 hour incubation; Potency, µM (titrated, usually from 28.7 µM), hits mostly inhibitors; P. falciparum luciferase reporter growth, 96 h; AID 504834, 2011; hit rate 6.9% among 320,000
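Plates of compound plus infected erythrocytes (2% hematocrit, 0.05% parasitemia final) incubate 96 hours, 37 C, 5% CO2. Detection reagent added; reduced luminescence from the parasites' luciferase reporter flags inhibition.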
Pf growth 48h = Primary qHTS for delayed death inhibitors of the malarial parasite plastid, 48 hour incubation | P. falciparum luciferase growth in erythrocytes, 48 h | Potency, µM (highest dose often 28.7 µM), actives largely listed as inhibitors | hit rate 5.9% among 310,000 | AID 504832, 2011
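Parasite viability was followed by luminescence of a genomically integrated firefly luciferase. Cultures held 0.1% parasitemia at 2% hematocrit (final), incubated under 5% CO2 at 37 C.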
AMA1 RON2 block = qHTS for Inhibitors of AMA1-RON; Towards Development of Antimalarial Drug Lead: Primary Screen. hit rate 0.2% among 360,000. AlphaScreen AMA1-biotinylated RON2 peptide binding. Plasmodium falciparum AMA1 (3D7) - RON2 peptide interaction. Potency, µM (titrated, usually from 58.2 µM), usual class: inhibitors. AID 720542, 2013; note: nearly all actives have a fitted effect of over 45% in size
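AMA1 (3D7) with his tag at 25 nM final met compounds first, then biotinylated RON2 peptide at 25 nM; detection used donor plus acceptor beads, 10 µg/mL apiece, read by AlphaScreen after 30 min at room temperature.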
Cycloheximide cs = Cycloheximide Counterscreen for Small Molecule Inhibitors of Shiga Toxin. AID 2314, 2010. cell reporter, cycloheximide protein synthesis inhibition counterscreen. hit rate 12% among 300,000. max response, %; in the data active = max response mostly above about 13%, no sharp cut-off; inactive = mostly below about 14%; note: read at 38.3 µM for the half of the compounds with a filed dose
Shiga toxin inh = A qHTS for Small Molecule Inhibitors of Shiga Toxin; Vero cells, Shiga toxin protein synthesis inhibition reporter; inhibition, % at 38.7 µM; hit rate 9.2% among 290,000; in the data active = inhibition mostly above about 28%, no sharp cut-off; inactive = mostly below about 43%
SARS PLpro yeast = qHTS of Yeast-based Assay for SARS-CoV PLP; hit rate 0.19% among 330,000; S. cerevisiae expressing SARS-CoV PLpro, growth rescue; Potency, µM (highest dose often 32.9 µM), actives largely listed as activators; AID 485353, 2010; calls by dose curve; note: nearly all actives have a fitted effect of over 55% in size
Large screens that a line does not name were inactive. The list is not random: actives were taken first. Their share in the collection is about 19%. Unless noted, calls come from the whole dose curve; as a rule, active = well fitted curve in the direction sought with a large enough effect; inconclusive = small, poorly fitted or top-dose-only effect, or another doubt; inactive = no such curve, though single readings can be large; an effect the other way counts as inactive or inconclusive.

O=C(Nc1nnc([C@@H]2C[C@H](O)[C@@H](CO)O2)s1)c1ccc(Oc2ccccc2)cc1	none (no result: Pf growth 96h, Pf growth 48h, Cycloheximide cs, Shiga toxin inh, SARS PLpro yeast)
CCSc1nnc(-c2ccccc2N)c(=O)[nH]1	Pf growth 96h inconclusive, Cycloheximide cs 24, Shiga toxin inh 53
COc1ccccc1NC(=O)c1cc(-c2ccc(OC)c(OC)c2)nc2ccccc12	Pf growth 48h inconclusive
CCOC(=O)c1c(C)oc2c1c(C(c1cccnc1)N1CCN(C)CC1)c(O)c1ccccc12 (stereo unspecified)	Cycloheximide cs 52.7, Shiga toxin inh 155.8 (no result: AMA1 RON2 block)
O=C(NCc1ccccc1)NC1CCCCC1	Cycloheximide cs 38, Shiga toxin inh 42 (no result: Pf growth 48h)
CCOc1ccc(NC(=O)COc2ccc3c(c2)OCO3)cc1	none
CN1CC(=O)Nc2ccccc2C1=O	none
O=C(CSc1n[nH]c(-c2cccnc2)n1)Nc1ccccc1C(F)(F)F	none
CCN1C/C(=C/c2ccc(OC)c(O)c2)C(=O)/C(=C/c2ccc(OC)c(O)c2)C1	Pf growth 96h 1.7µM, Pf growth 48h 2.6µM
COc1ccc(NC(=O)CC2C(=O)N(c3cccc(OC)c3)C(=O)N2CCC(C)C)cc1 (stereo unspecified)	Pf growth 96h 11.7µM (no result: Pf growth 48h)
CCCCn1cnc2c(c(CC#N)nn2-c2ccccc2)c1=N	none (no result: Pf growth 96h, Pf growth 48h, Cycloheximide cs, Shiga toxin inh, SARS PLpro yeast)
CCN(CC)c1nc(Oc2ccc(=O)[nH]n2)nc(N2CCOCC2)n1	none
Cc1ccc(-c2csc3ncnc(Sc4nnc(CN5CCCCCC5=O)o4)c23)cc1	Pf growth 96h 14.7µM, Pf growth 48h 11.7µM
Cc1ccccc1Nc1n[nH]c(C)c1[N+](=O)[O-]	Pf growth 96h 3.7µM
O=C(Nc1ncccc1Cl)C1COc2ccccc2O1 (stereo unspecified)	Cycloheximide cs 53, Shiga toxin inh 161 (no result: Pf growth 96h)
CCn1c(SCC(=O)N2CCc3ccccc32)nnc1-c1ccncc1	none
S=c1sscc1-c1ccccc1	AMA1 RON2 block 20µM (no result: Pf growth 96h, Pf growth 48h, Cycloheximide cs, Shiga toxin inh, SARS PLpro yeast)
Cc1ccccc1OCCn1cc(C(=O)O)c2ccccc21	none
COc1ccc(NC(=O)CSc2ccc(-c3sc(C)nc3C)nn2)cc1OC	Pf growth 96h 13µM, Pf growth 48h inconclusive
CCCCCCNc1c([N+](=O)[O-])c(=O)sc2ccccc12	Pf growth 48h 7.4µM
Cc1ccc(N=C2NC(=O)S/C2=C\c2ccco2)cc1	Pf growth 96h inconclusive, Pf growth 48h inconclusive, Cycloheximide cs 18, Shiga toxin inh 49
CCOc1ccc2ccccc2c1/C=N/NC(=O)c1cc(C)[nH]n1	none
N#Cc1ccccc1NC(=O)COc1ccc2c(c1)OCO2	Pf growth 96h 8.28µM, Cycloheximide cs 47.1, Shiga toxin inh 93.0
COCCNC(=O)c1c(N)n(-c2ccccc2)c2nc3ccccc3nc12	Pf growth 96h inconclusive, Pf growth 48h inconclusive
COC(=O)CNC(=O)COC(=O)/C=C/c1ccc2ccccc2n1	Pf growth 48h inconclusive, Cycloheximide cs 20, Shiga toxin inh 32
CCN(CC)c1ccc(/C=N/NC(=O)CNC(=O)C2COc3ccccc3O2)c(O)c1 (stereo unspecified)	Pf growth 96h inconclusive, Pf growth 48h inconclusive, SARS PLpro yeast inconclusive
O=C(c1cc(-c2ccncc2)nc2ccccc12)N1CCN(c2ccccc2O)CC1	Pf growth 96h 4.7µM, Pf growth 48h 12µM
C/C(=N\O)c1cccc(Br)c1	Pf growth 48h inconclusive
O=C(NC1CCCC1)c1nc(-c2ccco2)oc1-c1ccccc1	none (no result: Pf growth 96h, Pf growth 48h, Cycloheximide cs, Shiga toxin inh, SARS PLpro yeast)
CSCCC(NC(=O)c1ccc(Cl)cc1)C(=O)NC(C)(C)C (stereo unspecified)	none (no result: Pf growth 48h)
OC/C=C/c1ccccc1	none (no result: AMA1 RON2 block, Cycloheximide cs, Shiga toxin inh, SARS PLpro yeast)
Cc1ccc(C)c(N2CCN(C(=O)CCS(=O)(=O)c3ccc4c(c3)NC(=O)C(C)S4)CC2)c1 (stereo unspecified)	Pf growth 48h inconclusive
Cc1cc(C(=O)CSc2nncn2C)c(C)n1-c1ccccc1	Cycloheximide cs 34, Shiga toxin inh 59
COc1cccc2c1cc1c(=O)n(CC(=O)NCCCN3CCCCC3)nc(C)n12	Pf growth 96h inconclusive
Cc1c(C)c2cc(Cl)c(OCC(=O)NCCCn3ccnc3)cc2oc1=O	Pf growth 96h inconclusive, SARS PLpro yeast inconclusive
CCOC(=O)c1sc(NC(=O)c2cccc(S(=O)(=O)N3CCN(C)CC3)c2)cc1C	Pf growth 48h 2.3µM
Cn1c(=NC(=O)c2ccco2)sc2ccccc21	Cycloheximide cs 31.8, Shiga toxin inh 53.5
COc1ccc(NC(=S)c2ccc(N(C)C)cc2)cc1	Cycloheximide cs 54.1, Shiga toxin inh 57.7
Cc1occc1C(=O)NC1CCCc2ccccc21 (stereo unspecified)	Pf growth 48h 13µM
CC(C)(C)c1cc(C(=O)Nc2cccnc2)cc(C(=O)Nc2cccnc2)c1	Pf growth 96h 0.83µM (no result: Pf growth 48h)
COc1ccc(S(=O)(=O)Nc2ccc(-c3ccc4nncn4n3)cc2)c(OC)c1	Pf growth 96h inconclusive, Pf growth 48h inconclusive (no result: Cycloheximide cs, Shiga toxin inh)
COc1ccc(CN(C)CC(=O)Nc2cccc(S(=O)(=O)N(C)c3ccccc3)c2)c(OC)c1	Pf growth 96h 15µM, Pf growth 48h inconclusive (no result: Cycloheximide cs, Shiga toxin inh)
CCOc1cc2c(cc1OCC)CN(C(=O)c1cccc(S(=O)(=O)N3CCCC3)c1)CC2	Pf growth 96h 10.4µM, Pf growth 48h inconclusive (no result: Cycloheximide cs, Shiga toxin inh)
COC(=O)CC(=O)CSc1nc2c(cc1C#N)CCCCC2	Cycloheximide cs 46.3, Shiga toxin inh 105.0 (no result: Pf growth 96h)
CC(C)N1CCN(C(=O)c2ccc(OC3CCN(CCc4ccccc4)CC3)cc2)CC1	Pf growth 48h inconclusive
Cc1coc2c(C)c3oc(=O)c(CCC(=O)NCCN4CCOCC4)c(C)c3cc12	Pf growth 96h inconclusive, Pf growth 48h inconclusive
CN[C@@H](CCCN=C(N)N)C(=O)N[C@@H](CCCCN)C(=O)N1CCC[C@H]1C(=O)N[C@@H](Cc1c[nH]c2ccccc12)C(=O)N[C@H](C(=O)N[C@H](CC(C)C)C(=O)O)C(C)(C)C	none (no result: Pf growth 96h, Pf growth 48h, AMA1 RON2 block, SARS PLpro yeast)
Cc1nn(CC(=O)NC2CCC(C)CC2)c(C)c1[N+](=O)[O-] (stereo unspecified)	none (no result: Cycloheximide cs, Shiga toxin inh)
Cc1csc(SCC(=O)N(C)CC(=O)Nc2ccc(F)cc2)n1	none (no result: AMA1 RON2 block)
CCOC(=O)c1ccc(Oc2coc3cc(O)ccc3c2=O)cc1	Pf growth 96h 2.9µM
CCOC(=O)C1=C(c2ccccc2)NC(SCC(=O)Nc2ccccc2C)=C(C#N)C1c1ccco1 (stereo unspecified)	Pf growth 48h 8.3µM
CCC(C)Sc1ccc(-c2nc3ccc(C)cn3c2NCc2ccccc2)cc1OC (stereo unspecified)	Pf growth 96h 4.65µM, Pf growth 48h 3.7µM (no result: Cycloheximide cs, Shiga toxin inh)
Cc1n[nH]c(=O)c2c(NC(=O)CSc3ccc(Br)cc3)oc(C)c12	none (no result: Cycloheximide cs, Shiga toxin inh)
CCS(=O)(=O)N1Cc2cc(C(=O)NCCOC)nc(-c3cccc(-c4ccncc4)c3)c2[C@H]1CCO	none (no result: Pf growth 96h, Pf growth 48h, Cycloheximide cs, Shiga toxin inh, SARS PLpro yeast)
CCOC(=O)CSc1nc(N)c(C#N)cc1C#N	Shiga toxin inh 41.9
